SARS PLpro yeast: qHTS of Yeast-based Assay for SARS-CoV PLP | S. cerevisiae expressing SARS-CoV PLpro, growth rescue | Potency, µM (titrated, usually from 32.9 µM), hits mostly activators | 330,000 compounds, 0.19% hits; calls by dose curve; note: nearly all actives have a fitted effect of over 55% in size
CHX counter: Cycloheximide Counterscreen for Small Molecule Inhibitors of Shiga Toxin | cell reporter, cycloheximide protein synthesis inhibition counterscreen | max response, % | 300,000 compounds, 12% hits | AID 2314, 2010; in the data active = max response mostly above about 13%, no sharp cut-off; inactive = mostly below about 14%; note: read at 38.3 µM for the half of the compounds with a filed dose
Pf growth 48h: Primary qHTS for delayed death inhibitors of the malarial parasite plastid, 48 hour incubation. P. falciparum luciferase growth in erythrocytes, 48 h. Potency, µM (highest dose often 28.7 µM), usual class: inhibitors. 310,000 compounds, 5.9% hits. AID 504832, 2011
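Read-out is firefly luciferase luminescence from an integrated reporter in P. falciparum, so falling signal marks reduced parasite growth. Infected erythrocytes were at 2% hematocrit and 0.1% parasitemia (final) in Albumax-supplemented RPMI 1640.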
Shiga toxin inh: A qHTS for Small Molecule Inhibitors of Shiga Toxin; inhibition, % at 38.7 µM; 290,000 compounds, 9.2% hits; Vero cells, Shiga toxin protein synthesis inhibition reporter; in the data active = inhibition mostly above about 28%, no sharp cut-off; inactive = mostly below about 43%
AMA1 RON2 block: qHTS for Inhibitors of AMA1-RON; Towards Development of Antimalarial Drug Lead: Primary Screen. Plasmodium falciparum AMA1 (3D7) - RON2 peptide interaction. AlphaScreen AMA1-biotinylated RON2 peptide binding. 360,000 compounds, 0.2% hits. Potency, µM (highest dose often 58.2 µM), most hits filed as inhibitors; note: nearly all actives have a fitted effect of over 45% in size
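AMA1 (3D7) with his tag at 25 nM final met compounds first, then biotinylated RON2 peptide at 25 nM; detection used donor plus acceptor beads, 10 µg/mL apiece, read by AlphaScreen after 30 min at room temperature.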
Pf growth 96h: Primary qHTS for delayed death inhibitors of the malarial parasite plastid, 96 hour incubation; 320,000 compounds, 6.9% hits; Potency, µM (highest dose often 28.7 µM), usual class: inhibitors; P. falciparum luciferase reporter growth, 96 h
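96 h incubation, 37 C, 5% CO2, of luciferase-reporter P. falciparum-infected RBCs (2% hematocrit, 0.05% parasitemia final) with test compounds; endpoint luminescence.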
Of the large screens only hits and unclear results are named; the others gave an inactive call. Hits are enriched below; roughly 19% of the tested compounds scored in any of these assays. Unless noted, calls come from the whole dose curve; as a rule, active = well fitted curve in the direction sought with a large enough effect; inconclusive = small, poorly fitted or top-dose-only effect, or another doubt; inactive = no such curve, though single readings can be large; an effect the other way counts as inactive or inconclusive.

O=C(N/N=C/c1ccc(-c2cccc([N+](=O)[O-])c2)o1)c1ccccc1O	Pf growth 48h inconclusive
O=C(Cn1cnc2ccccc21)c1ccc(Cl)cc1	CHX counter 28
OCC[C@H]1C[C@H](O)[C@@H](O)[C@@]2(CCCO2)O1	none (no result: SARS PLpro yeast, CHX counter, Pf growth 48h, Shiga toxin inh, Pf growth 96h)
O=C(c1cc(-c2ccncc2)nc2ccccc12)N1CCN(c2ccc(N3CCOCC3)nn2)CC1	Pf growth 48h 12µM, Pf growth 96h inconclusive
COc1ccc(OC)c(NC(=O)CSc2nnc(-c3ccco3)n2-c2ccc(C(=O)O)cc2)c1	Pf growth 48h 4.7µM, Pf growth 96h 0.41µM
Cc1cccc(NC(=O)CCC2CCN(C(=O)c3ccc(C)s3)CC2)c1	CHX counter 22.4, Pf growth 48h inconclusive, Pf growth 96h inconclusive
NS(=O)(=O)c1ccc(NC(=O)/C=C/c2cccs2)cc1	CHX counter 11.4
CCCc1cc(=O)oc2cc(OCC(=O)N3CCN(C(=O)C4COc5ccccc5O4)CC3)ccc12 (centres undefined)	Pf growth 48h inconclusive, Pf growth 96h 12µM
COc1ccc2oc(=O)c(-c3cn4ccc(C)cc4n3)cc2c1	CHX counter 23.5, Pf growth 96h inconclusive
Cc1cc2nc(-c3cccc(Br)c3)c(Cc3ccccc3)n2c(C)c1Br	none (no result: SARS PLpro yeast, CHX counter, Pf growth 48h, Shiga toxin inh, Pf growth 96h)
O=C(Nc1ccc(F)cc1)N(Cc1ccco1)Cc1cc2cc3c(cc2[nH]c1=O)OCO3	Pf growth 48h 10µM, Pf growth 96h inconclusive
N#CCCN(Cc1cccnc1)C(=S)NC(=O)C1CC1	Pf growth 48h inconclusive (no result: AMA1 RON2 block)
Cc1ccc2oc(C(=O)N(Cc3ccc(N(C)C)cc3)CC3CCCO3)c(C)c2c1 (centres undefined)	AMA1 RON2 block 18µM
CC(C)N1CCc2c(sc(NC(=O)c3ccco3)c2C(N)=O)C1	CHX counter 20.7, Pf growth 48h 0.465µM, Pf growth 96h inconclusive
CCOC(=O)c1c(C)nc(C)c(C(=O)OCC)c1-c1ccccc1	none
O=S(=O)(O/N=C1\CCCc2ccccc21)c1ccccc1	none (no result: Pf growth 48h)
COc1cccc2oc(-c3ccccc3)cc(=O)c12	CHX counter 29, Shiga toxin inh 33 (no result: SARS PLpro yeast, Pf growth 48h, AMA1 RON2 block, Pf growth 96h)
CC(=O)C1=C(C)NC(SCc2cccc3ccccc23)=C(C#N)C1c1ccco1 (centres undefined)	Pf growth 48h 10µM, Pf growth 96h 2.9µM
O=C(NC1CCCC1)C(c1ccncc1)N(C(=O)c1csnn1)c1ccccc1 (centres undefined)	Pf growth 96h 5.86µM
CCn1c(SCC(N)=O)nnc1-c1ccc2[nH]c(C)c(C)c2c1	none
COc1ccc(Nc2nccc(NCCO)n2)cc1	CHX counter 41, Shiga toxin inh 72 (no result: SARS PLpro yeast, Pf growth 48h, AMA1 RON2 block, Pf growth 96h)
COc1ccc2nc(NC(=O)c3ccccc3-c3ccccc3C(=O)O)sc2c1	Pf growth 96h inconclusive
Cc1ccc(NC(=O)CSc2nnc(Cc3cccn3C)n2-c2ccc(F)cc2)c(C)c1	Pf growth 96h 9.3µM (no result: Pf growth 48h)
COc1ccc(C(CNC(=O)C(=O)Nc2ccc3c(c2)OCCO3)N2CCN(C)CC2)cc1 (centres undefined)	Pf growth 48h inconclusive (no result: CHX counter, Shiga toxin inh)
CCOc1ccc(CCNC(=O)c2ccc(S(=O)(=O)N3CCCC3)cc2)cc1OCC	Pf growth 48h 11.7µM, Pf growth 96h inconclusive (no result: CHX counter, Shiga toxin inh)
COc1ccccc1CN1C(=O)C2CC=CCC2C1=O (centres undefined)	none
COc1ccccc1N(Cc1cc(=O)[nH]c2ccccc12)C(=O)c1ccc([N+](=O)[O-])cc1	Pf growth 48h inconclusive, Pf growth 96h inconclusive
FC(F)(F)c1ccc(C2[C@H]3CN(Cc4cccnc4)[C@H](c4ccccc4)C34CC2(c2cccnc2)C4)cc1 (some centres undefined)	Pf growth 48h 1.9µM, Pf growth 96h 1.5µM
O=[N+]([O-])c1ccc(N2CCN(S(=O)(=O)c3ccc(Cl)c(Cl)c3)CC2)cc1NCCN1CCOCC1	Pf growth 48h inconclusive, Pf growth 96h 6.57µM
O=C(NCCSCc1ccco1)c1ccc(CN2CCOCC2)cc1	CHX counter 9.4 (no result: Pf growth 48h)
COc1cccc2cc(-c3ccccc3)c(=O)oc12	CHX counter 48, Shiga toxin inh 104
O=C(Nc1cccc(Cl)c1)c1cnccn1	CHX counter 15.5 (no result: Shiga toxin inh)
CCc1ccccc1NC(=S)/N=C(\N)Nc1nc(C)c2cc(C)ccc2n1	Pf growth 48h 2.94µM, Pf growth 96h inconclusive
COc1ccc(NC(=O)CC2C(=O)N(c3cccc(OC)c3)C(=O)N2Cc2ccco2)cc1 (centres undefined)	Pf growth 96h 9.28µM
COc1ccc(-n2c(SCC(=O)N3CCOCC3)nc(O)cc2=O)cc1	Pf growth 96h 5.9µM
O=C(O)c1ccccc1-c1ccccc1C(=O)Nc1ccc(-c2nc3cc(Cl)ccc3o2)cc1	CHX counter 26, Pf growth 48h inconclusive, Shiga toxin inh 62, Pf growth 96h inconclusive
CC(=O)N(CCc1cccc(C)c1)Cc1cc2cc(C)ccc2[nH]c1=O	none
CCOCCn1c(N2CCCC2)nc2c1c(=O)[nH]c(=O)n2C	Pf growth 96h inconclusive (no result: Shiga toxin inh)
Cc1cc(NC(=O)c2ccc(OCC3CCCO3)cc2)ccc1Br (centres undefined)	none (no result: SARS PLpro yeast, CHX counter, Pf growth 48h, Shiga toxin inh, Pf growth 96h)
Nn1c(SCC(=O)Nc2ccc(F)cc2F)nnc1-c1cccnc1	CHX counter 25, Pf growth 96h inconclusive
Cc1nn(Cc2ccc(Cl)c(Cl)c2)c(C)c1NC(=O)c1cc(-c2ccco2)on1	Pf growth 48h inconclusive
CCOc1cccc(CN2CCCC(N3CCc4cc(OC)c(OC)cc4C3)C2)c1O (centres undefined)	Pf growth 48h inconclusive, Pf growth 96h inconclusive
O=C(NCc1ccc(Br)cc1)OC1CC2CC1[C@H]1CCCCN1C2=O (some centres undefined)	none (no result: SARS PLpro yeast, CHX counter, Pf growth 48h, Shiga toxin inh, Pf growth 96h)
CC(C)CNC(=O)CN(C)S(=O)(=O)c1ccc(F)cc1	none
CCO/C(C)=N/Oc1cncnc1	none (no result: SARS PLpro yeast, CHX counter, Pf growth 48h, Shiga toxin inh, Pf growth 96h)
COc1cccc(C(=O)OCCN2CCOCC2)c1	Shiga toxin inh 21
C/C(=N/NC(=O)c1ccccn1)c1ccncc1	CHX counter 36, Shiga toxin inh 92, Pf growth 96h inconclusive
O=C(/C=C/c1ccco1)Nc1cccc2cccnc12	CHX counter 61, Shiga toxin inh 119
COC(=O)C1=CN(Cc2cccs2)C=C(C(=O)OC)C1c1ccc(OC)cc1OC	Pf growth 48h inconclusive
O=C(O)c1cccc2c1C(=O)c1cc([N+](=O)[O-])ccc1-2	none (no result: SARS PLpro yeast, CHX counter, Pf growth 48h, Shiga toxin inh, Pf growth 96h)
CCC(=NCc1ccco1)c1c(O)n(C2CCCCC2)c(=O)[nH]c1=O	Pf growth 48h inconclusive, Pf growth 96h inconclusive
c1ccc2c(c1)ccc1nnc(-c3ccc4c(c3)OCO4)n12	CHX counter 12, Shiga toxin inh active
Cc1cc([N+](=O)[O-])ccc1NCc1ccco1	none
O=C(NCc1nc2ccccc2[nH]1)C1=C[C@@H](c2ccc3c(c2)OCO3)C[C@@H](OCc2ccc(CO)cc2)O1	Pf growth 48h 9.3µM, Pf growth 96h inconclusive (no result: AMA1 RON2 block)
CC(C)CN(C(=O)COC(=O)CNC(=O)c1ccccc1F)c1c(N)n(Cc2ccccc2)c(=O)[nH]c1=O	none (no result: SARS PLpro yeast, CHX counter, Pf growth 48h, Shiga toxin inh, Pf growth 96h)
O=C(NNC(=O)c1ccccc1OCc1ccccc1)c1ccccc1F	CHX counter 68.9, Shiga toxin inh 73.3
CC(=O)Nc1ccc(NC(=O)c2cc(-n3cnnc3)ccc2Cl)cc1	none
O=C(OCC(=O)N1CCCC1=O)c1cccc([N+](=O)[O-])c1	none
